{"source": "PubChem BioAssay (EPA / NIEHS)", "note": "Some compounds were tested as several samples or in several runs, with calls that do not always agree. Calls of active or inactive are those of the source. The calls were made as follows: active = hit-call score of the fitted dose curve at least 0.9, where 1 is the maximum; inactive = score below 0.9.", "data": [{"assay": "BSK_BE3C_SRB: Viability Assessment in the BioMAP Diversity Plus: BE3C Assay (AID 2283028);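 as to AC50: fitted both ways so AC50 may mark signal gain or loss versus DMSO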", "conditions": "primary human bronchial epithelial cells", "experimental": "BSK_BE3C is a cell-based, multiplexed-readout assay that uses bronchial epithelial cell, a human lung primary cell, with measurements taken at 24 hours after chemical dosing in a 96-well plate.BSK_BE3C_SRB is an assay component measured in the BSK_BE3C assay. It measures 0.1% sulforhodamine related to cell death using Sulforhodamine staining technology.Data from the assay component BSK_BE3C_SRB was analyzed into 1 assay endpoint. This assay endpoint, BSK_BE3C_SRB, was analyzed with bidirectional fitting relative to DMSO as the negative control and baseline of activity. Using a type of viability reporter, gain or loss-of-signal activity can be used to understand changes in the signaling. Furthermore, this assay endpoint can be referred to as a primary readout, because this assay has produced multiple assay endpoints where this one serves a signaling function. To generalize the intended target to other relatable targets, this assay endpoint is annotated to the cell morphology intended target family, where the subfamily is cell conformation.\nThe levels of cell surface (or secreted, indicated by the prefix \"s\") biomarker endpoints were measured by ELISA. Overt cytotoxicity to cells in confluent adherent cultures (all systems other than the BT system) was assessed by measuring total protein levels using sulforhodamine B (SRB) staining in parallel cultures at the time of biomarker measurements, indicated as SRB endpoints. For proliferation assays for adherent cell types, individual cell types are cultured at sub-confluence and relative cell numbers quantified by SRB staining at time points optimized for each system (48 h: 3C and CASM3C systems; 72 h: BT and HDF3CGF systems; 96 h: SAg system). SRB was performed by staining cells with 0.1% SRB after fixation with 10% TCA and reading wells at 560 nm.Viability and proliferation of PBMC (T cells) was quantified by Alamar Blue reduction for the SAg and BT systems. For PBMC viability (referred to as PBMC Cytotoxicity within the assay endpoint names), cells were plated (75,000/well in a 96-well plate) and then chemical samples added for 1 h before addition of activators, SEB and TSST-1 (20 ng/mL final concentration each). Cells were incubated for 90 h. Then, Alamar Blue (20 uL/well) (Invitrogen, Cat DAL1100) was added for 6 h, and the plates were read with a fluorescence microplate reader at 546/580 nm (excitation/emission). For PBMC proliferation, cells were plated and activated as above but incubated for only 16 h prior to addition of Alamar Blue. Plates were read after 6 h.", "values": [{"smiles": "CCCN(CCOc1c(Cl)cc(Cl)cc1Cl)C(=O)n1ccnc1", "AC50": "28.9 µM (active)"}, {"smiles": "O=[N+]([O-])c1c(Cl)c(Cl)c(Cl)c(Cl)c1Cl", "outcome": "inactive"}, {"smiles": "COC(=O)c1ccccc1S(=O)(=O)NC(=O)N(C)c1nc(C)nc(OC)n1", "outcome": "inactive"}, {"smiles": "CCOCN(C(=O)CCl)c1c(C)cccc1CC", "AC50": "20 µM (active)"}, {"smiles": "Oc1cc(Cl)ccc1Oc1ccc(Cl)cc1Cl", "AC50": "31.4 µM (active) [middle of 4 runs]"}, {"smiles": "COP(=S)(OC)Oc1ccc(SC)c(C)c1", "AC50": "23.2 µM (active)"}, {"smiles": "COc1nn(CSP(=S)(OC)OC)c(=O)s1", "outcome": "inactive"}, {"smiles": "CC(C)N(C(=O)COc1nnc(C(F)(F)F)s1)c1ccc(F)cc1", "outcome": "inactive"}, {"smiles": "CNC(=O)/C=C(\\C)OP(=O)(OC)OC", "outcome": "inactive"}, {"smiles": "O=C(O)COc1ccc(Cl)cc1Cl", "outcome": "inactive"}, {"smiles": "Cc1[nH]c(=O)n(C(C)(C)C)c(=O)c1Cl", "outcome": "inactive"}, {"smiles": "O=C(Nc1ccccc1)Nc1cnns1", "outcome": "inactive"}, {"smiles": "O=[N+]([O-])/N=C1\\NCCN1Cc1ccc(Cl)nc1", "outcome": "inactive"}, {"smiles": "C#CCN1C(=O)COc2cc(F)c(N3C(=O)C4=C(CCCC4)C3=O)cc21", "outcome": "inactive"}, {"smiles": "CC1(C)C(C=C(Cl)Cl)C1C(=O)OC(C#N)c1ccc(F)c(Oc2ccccc2)c1", "note": "(stereo not given)", "outcome": "inactive"}, {"smiles": "CCC(C)(NC(=O)c1cc(Cl)c(C)c(Cl)c1)C(=O)CCl", "note": "(stereo not given)", "AC50": "16.5 µM (active)"}, {"smiles": "COP(=S)(OC)Oc1ccc([N+](=O)[O-])cc1", "outcome": "inactive"}, {"smiles": "C[C@H]1[C@H](c2ccc(Cl)cc2)SC(=O)N1C(=O)NC1CCCCC1", "AC50": "15.7 µM (active)"}, {"smiles": "O=S1OCC2C(CO1)C1(Cl)C(Cl)=C(Cl)C2(Cl)C1(Cl)Cl", "note": "(stereo not given)", "AC50": "20.9 µM (active)"}, {"smiles": "O=C(O)CCCOc1ccc(Cl)cc1Cl", "outcome": "inactive"}, {"smiles": "CCCN(CCC)c1c([N+](=O)[O-])cc(C(F)(F)F)cc1[N+](=O)[O-]", "outcome": "inactive"}, {"smiles": "ClC1C(Cl)C(Cl)C(Cl)C(Cl)C1Cl", "note": "(stereo not given)", "outcome": "inactive"}, {"smiles": "CC(C)(C)C(O)C(Oc1ccc(Cl)cc1)n1cncn1", "note": "(stereo not given)", "outcome": "inactive"}, {"smiles": "CC1(c2ccc(Oc3ccccc3)cc2)OC(=O)N(Nc2ccccc2)C1=O", "note": "(stereo not given)", "AC50": "27.5 µM (active)"}, {"smiles": "CCOc1nc(NC)nc(NC(=O)NS(=O)(=O)c2ccccc2C(=O)OC)n1", "outcome": "inactive"}, {"smiles": "CN1CSC(=S)N(C)C1", "outcome": "inactive"}, {"smiles": "CNC(=O)CSP(=S)(OC)OC", "outcome": "inactive"}, {"smiles": "CC(C)OC(=O)Nc1cccc(Cl)c1", "outcome": "inactive"}, {"smiles": "N#CN", "outcome": "inactive"}, {"smiles": "O=S(=O)(O)C(F)(F)C(F)(F)C(F)(F)C(F)(F)C(F)(F)C(F)(F)C(F)(F)C(F)(F)F", "AC50": "19.8 µM (active) [middle of 7 runs]", "outcome": "inactive"}, {"smiles": "CNC(=O)Oc1cccc(N=CN(C)C)c1", "outcome": "inactive"}, {"smiles": "COC(=O)c1ccccc1CS(=O)(=O)NC(=O)Nc1nc(OC)cc(OC)n1", "outcome": "inactive"}, {"smiles": "OCCOc1ccccc1", "outcome": "inactive"}, {"smiles": "CCS(=O)(=O)c1cccnc1S(=O)(=O)NC(=O)Nc1nc(OC)cc(OC)n1", "outcome": "inactive"}, {"smiles": "CCOC1Oc2ccc(OS(C)(=O)=O)cc2C1(C)C", "note": "(stereo not given)", "outcome": "inactive"}, {"smiles": "N#Cc1c(Cl)c(Cl)c(Cl)c(C#N)c1Cl", "AC50": "1.72 µM (active)"}, {"smiles": "Cc1cc(C)nc(NC(=O)NS(=O)(=O)c2ccccc2C(=O)OC2COC2)n1", "outcome": "inactive"}, {"smiles": "O=C(NC(=O)c1c(F)cccc1F)Nc1ccc(OC(F)(F)C(F)OC(F)(F)F)c(Cl)c1", "note": "(stereo not given)", "outcome": "inactive"}, {"smiles": "[2H]C1([2H])[n+]2ccccc2-c2cccc[n+]2C1([2H])[2H]", "AC50": "13.3 µM (active)"}]}]}
